Measurements as given in PubChem BioAssay (Tox21).
Records with an inconclusive call do not appear. Calls of active or inactive are those of the source. Unless noted, calls come from the whole dose curve.

Experiments:
[1] = qHTS assay to identify small molecule agonists of the sonic hedgehog signaling (Shh) pathway (AID 1259368);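 note: NIH/3T3-derived 3T3Gli1-Luc cells carrying a stable Gli1-driven firefly luciferase reporter; series mostly up to about 92 µM; nearly all actives have a fitted effect of over 15% in size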
In short: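 Luminescent signal was taken as a measure of Gli1-controlled luciferase expression in stably transfected NIH/3T3-derived cells that had been treated for 24 hr with compounds delivered in DMSO.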

[2] = qHTS assay to identify small molecule antagonists of the sonic hedgehog signaling (Shh) pathway (AID 1259369); note: nearly all actives have a fitted effect of over 45% in size; note: potency is the fitted concentration of half-maximal effect
In short: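 Screening used 3T3Gli1-Luc cells at 2,000 per well, compounds delivered in DMSO, and conditioned medium as agonist stimulus; plates incubated 24hr at 37 C and 5% CO2 before a 30min luciferase step.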

[3] = molecular target: Estrogen receptor beta (Homo sapiens) (UniProt Q92731); assay: qHTS assay to identify small molecule agonists of the estrogen receptor beta (ER-beta) signaling pathway (AID 1259377; active = well fitted activation curve with a large enough effect in the signal ratio in the repeat runs, not every such curve was filed as active; the % refers to the signal ratio)
In short: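 In HEK293T cells bearing a UAS-beta-lactamase reporter under ER-beta control, DMSO-delivered compounds were incubated for 16 hr at 37C. Activity was detected as fluorescence 2 hours after LiveBLAzer B/G FRET substrate addition.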

[4] = molecular target: Estrogen receptor beta (Homo sapiens) (UniProt Q92731); assay: qHTS assay to identify small molecule antagonists of the estrogen receptor beta (ER-beta) signaling pathway (AID 1259378; active = well fitted inhibition curve with a large enough effect in the signal ratio in the repeat runs, not every such curve was filed as active; the % refers to the signal ratio; note: potency is the fitted concentration of half-maximal effect)
In short: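 ER-beta-UAS-bla HEK293T cells in 2% charcoal-stripped FBS medium treated with compound plus 1nM final 17-beta-estradiol for 16 hr at 37C. Beta-lactamase reporter read by FRET substrate fluorescence after 2 hours at room temperature.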

[5] = qHTS assay to identify small molecule agonists of the androgen receptor (AR) signaling pathway in the presence of an antagonist - cell viability counter screen (AID 1259379; active = well fitted curve in the direction sought with a large enough effect in the repeat runs; an effect the other way counts as inactive or inconclusive; note: nearly all actives have a fitted effect of over 25% in size; note: potency is the fitted concentration of half-maximal effect;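 for activity change, negative = cytotoxicity: MDA-kb2 human breast cancer cells carrying an MMTV luciferase reporter; series mostly up to about 92 µM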)
In short: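 In MDA-kb2 cells (human breast carcinoma, MMTV-luciferase), compounds at 15 concentrations plus 3.0uM nilutamide; 16 hr, 37C, 0% CO2; CellTiter-Fluor fluorescence read for viability.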

[6] = molecular target: Estrogen receptor (Homo sapiens) (UniProt P03372); assay: qHTS assay to identify small molecule agonists of the estrogen receptor alpha (ER-alpha) signaling pathway in the presence of an antagonist (AID 1259383); note: top concentration of the series differs between compounds; nearly all actives have a fitted effect of over 15% in size
In short: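 In VM7Luc4E2 cells, 4,000 per well, compounds at 15 concentrations were co-incubated 22hr at 37C with 10.0nM final ICI-182,780. Luminescence from the stably transfected 4×ERE-luciferase reporter was recorded 30min after ONE-Glo addition.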

[7] = qHTS assay to identify small molecule agonists or antagonists of the thyroid stimulating hormone receptor (TSHR) signaling pathway - wild type cell line counter screen (AID 1259384)
In short: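 Wild-type Hek293 cells, 800/well, 18 h at 37C, then compound with Ro20-1724 for 30 min RT. cAMP by HTRF (cAMP-d2/anti-cAMP cryptate), 1 h RT, fluorescence read. 15 concentrations, triplicates.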

[8] = qHTS assay to identify small molecule agonists of the estrogen receptor beta (ER-beta) signaling pathway - cell viability counter screen (AID 1259380; active = well fitted curve in the direction sought with a large enough effect in the repeat runs; an effect the other way counts as inactive or inconclusive; note: nearly all actives have a fitted effect of over 30% in size; note: potency is the fitted concentration of half-maximal effect)
In short: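 Viability of ER-beta-UAS-bla HEK293T cells was determined by CellTiter-Glo luminescence following 16 hr treatment with test compounds at 37C.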

[9] = molecular target: Androgen receptor (Homo sapiens) (UniProt P10275); assay: qHTS assay to identify small molecule agonists of the androgen receptor (AR) signaling pathway in the presence of an antagonist (AID 1259381); note: nearly all actives have a fitted effect of over 15% in size; note: potency is the fitted concentration of half-maximal effect
In short: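 Here, 15-concentration compound series were pin-transferred onto MDA-kb2 MMTV-luciferase cells already dosed with nilutamide (3.0uM final). After 16hr at 37C, ONE-Glo was added and luminescence read 30min later at room temperature.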

[10] = qHTS assay to identify small molecule antagonists of the estrogen receptor beta (ER-beta) signaling pathway - cell viability counter screen (AID 1259382; active = well fitted curve in the direction sought with a large enough effect in the repeat runs; an effect the other way counts as inactive or inconclusive; note: nearly all actives have a fitted effect of over 55% in size; note: potency is the fitted concentration of half-maximal effect; for activity change, negative = cytotoxicity: series mostly up to about 92 µM)
In short: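 Tox21 10K library tested in qHTS format on ER-beta-bla HEK293T cells stimulated with 1nM E2; 16 hr treatment at 37C. Same-well CellTiter-Glo luminescence served as the cell viability measure.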
% is set by controls: 0 for no effect and ±100 for the full control effect.

Chain of Androgen receptor (Homo sapiens) (P10275 whole entry, looked up): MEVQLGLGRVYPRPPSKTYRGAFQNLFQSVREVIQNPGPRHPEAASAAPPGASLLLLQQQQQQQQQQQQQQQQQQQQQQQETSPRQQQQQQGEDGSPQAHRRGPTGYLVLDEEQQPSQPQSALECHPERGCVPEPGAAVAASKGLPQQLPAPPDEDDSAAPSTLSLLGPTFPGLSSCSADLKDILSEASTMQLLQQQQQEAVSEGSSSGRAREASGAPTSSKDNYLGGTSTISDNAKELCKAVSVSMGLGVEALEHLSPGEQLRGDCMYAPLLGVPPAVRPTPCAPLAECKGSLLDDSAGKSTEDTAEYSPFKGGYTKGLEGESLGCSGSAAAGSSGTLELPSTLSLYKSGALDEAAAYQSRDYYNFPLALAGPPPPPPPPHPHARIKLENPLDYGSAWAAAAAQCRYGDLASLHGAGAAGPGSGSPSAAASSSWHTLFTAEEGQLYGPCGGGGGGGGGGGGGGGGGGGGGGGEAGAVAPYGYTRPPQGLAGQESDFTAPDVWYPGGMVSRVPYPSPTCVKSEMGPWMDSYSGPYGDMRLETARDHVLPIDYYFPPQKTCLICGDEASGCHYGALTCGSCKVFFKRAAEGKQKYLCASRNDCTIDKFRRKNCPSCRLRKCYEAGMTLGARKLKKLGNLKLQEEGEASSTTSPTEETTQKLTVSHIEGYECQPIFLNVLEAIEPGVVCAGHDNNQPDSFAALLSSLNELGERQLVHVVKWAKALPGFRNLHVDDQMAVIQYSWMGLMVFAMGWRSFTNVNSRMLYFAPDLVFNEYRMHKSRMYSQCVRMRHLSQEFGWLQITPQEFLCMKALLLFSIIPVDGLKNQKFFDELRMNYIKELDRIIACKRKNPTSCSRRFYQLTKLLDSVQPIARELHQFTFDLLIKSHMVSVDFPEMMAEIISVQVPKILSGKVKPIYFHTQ
Chain of Estrogen receptor (Homo sapiens) (P03372 whole entry, looked up): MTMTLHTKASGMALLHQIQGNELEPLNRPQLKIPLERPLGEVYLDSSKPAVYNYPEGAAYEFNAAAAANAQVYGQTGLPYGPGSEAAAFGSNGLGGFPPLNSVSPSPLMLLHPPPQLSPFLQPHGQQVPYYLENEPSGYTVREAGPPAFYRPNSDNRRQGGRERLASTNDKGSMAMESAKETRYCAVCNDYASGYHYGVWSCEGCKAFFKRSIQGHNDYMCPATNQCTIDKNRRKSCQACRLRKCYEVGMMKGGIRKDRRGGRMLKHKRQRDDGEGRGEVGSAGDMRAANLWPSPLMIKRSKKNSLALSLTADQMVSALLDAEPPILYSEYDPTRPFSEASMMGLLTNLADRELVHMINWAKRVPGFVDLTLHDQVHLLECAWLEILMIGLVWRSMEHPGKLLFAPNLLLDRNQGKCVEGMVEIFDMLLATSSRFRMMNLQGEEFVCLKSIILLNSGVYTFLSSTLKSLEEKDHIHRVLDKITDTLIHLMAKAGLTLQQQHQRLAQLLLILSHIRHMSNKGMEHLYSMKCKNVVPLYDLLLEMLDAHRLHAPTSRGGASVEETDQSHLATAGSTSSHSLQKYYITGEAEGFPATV
Chain of Estrogen receptor beta (Homo sapiens) (Q92731 whole entry, looked up): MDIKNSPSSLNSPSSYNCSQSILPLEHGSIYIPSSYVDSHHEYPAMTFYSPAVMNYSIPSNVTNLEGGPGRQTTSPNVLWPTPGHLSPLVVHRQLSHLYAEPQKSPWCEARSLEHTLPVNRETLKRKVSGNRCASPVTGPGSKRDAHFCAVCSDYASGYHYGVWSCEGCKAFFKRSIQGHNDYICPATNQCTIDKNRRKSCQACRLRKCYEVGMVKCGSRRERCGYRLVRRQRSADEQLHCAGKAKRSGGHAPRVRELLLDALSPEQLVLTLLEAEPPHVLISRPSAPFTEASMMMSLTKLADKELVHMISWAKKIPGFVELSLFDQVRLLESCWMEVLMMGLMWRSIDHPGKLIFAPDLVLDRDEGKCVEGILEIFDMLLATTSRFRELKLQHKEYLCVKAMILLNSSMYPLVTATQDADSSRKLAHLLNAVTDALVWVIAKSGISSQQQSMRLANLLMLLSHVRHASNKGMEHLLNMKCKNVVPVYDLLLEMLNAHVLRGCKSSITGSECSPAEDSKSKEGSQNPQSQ

CCNC(=O)N1CCN(CCCC(c2ccc(F)cc2)c2ccc(F)cc2)CC1
active: Potency [2] 3.35 µM | Potency [4] 21.1 µM | Potency [5] 26.6 µM
inactive: Potency [1] | Potency [3] | Potency [6] | outcome [7]

CCOC(=O)CC(=O)C(=O)OCC
inactive: Potency [1] | Potency [2] | Potency [3] | Potency [6] | outcome [7]
active: Potency [4] 48.6 µM | Potency [8] 8.63 µM | Potency [9] 1.54 µM

COC(=O)Nc1nc2ccc(C(=O)c3cccs3)cc2[nH]1
active: Potency [2] 0.335 µM
inactive: Potency [1] | Potency [3] | Potency [4] | Potency [5] | Potency [8] | Potency [10] | outcome [7]

Cc1nc2ccccc2s1
inactive: Potency [1] | Potency [2] | Potency [3] | Potency [4] | Potency [5] | Potency [8] | Potency [6]

CC[C@@H]([C@H](C)O)n1ncn(-c2ccc(N3CCN(c4ccc(OC[C@@H]5CO[C@@](Cn6cncn6)(c6ccc(F)cc6F)C5)cc4)CC3)cc2)c1=O
inactive: Potency [1] | Potency [3] | outcome [7]
active: Potency [2] 0.188 µM | Potency [4] 5.96 µM | Potency [5] 11.9 µM | Potency [8] 4.22 µM | Potency [10] 9.44 µM

O=C(O)c1ccc(CO)o1
inactive: Potency [1] | Potency [2] | Potency [3] | Potency [4] | Potency [5] | Potency [8] | Potency [10] | outcome [7]

CC(CCc1ccc2c(c1)OCO2)NN (stereo not given)
inactive: Potency [1] | Potency [2] | Potency [3] | Potency [4] | Potency [5] | Potency [8] | Potency [10] | Potency [6] | outcome [7]

CO[C@H]1O[C@H](CO)[C@@H](O)[C@H](O)[C@H]1O
inactive: Potency [1] | Potency [2] | Potency [3] | Potency [4] | Potency [5] | Potency [8] | outcome [7]

CCCOC(=O)c1ccc(N)cc1
inactive: Potency [1] | Potency [2] | Potency [3] | Potency [4] | Potency [8] | Potency [9] | Potency [10] | Potency [6] | outcome [7]

CC1(C)C(=O)N(Br)C(=O)N1Cl
inactive: Potency [1] | Potency [2] | Potency [3] | Potency [4] | Potency [5] | Potency [8] | Potency [10] | outcome [7]

CC(C)(O)c1ccccc1CC[C@@H](SCC1(CC(=O)O)CC1)c1cccc(/C=C/c2ccc3ccc(Cl)cc3n2)c1
inactive: Potency [1] | Potency [2] | Potency [3] | Potency [4] | Potency [5] | Potency [9] | Potency [10] | Potency [6] | outcome [7]

CC1CC(O)CC(C)(C)C1 (stereo not given)
inactive: Potency [1] | Potency [2] | Potency [3] | Potency [4] | Potency [5] | Potency [8] | Potency [10] | outcome [7]

C[N+]1(C)CCC(=C(c2ccccc2)c2ccccc2)CC1
inactive: Potency [1] | Potency [2] | Potency [3] | Potency [4] | Potency [5] | Potency [8] | Potency [10] | outcome [7]

CCCCCCCCCCCCCCCCBr
inactive: activity change [1] -0.182% [at 18.9 µM, hits give high values] | activity change, negative = inhibition [2] 18.7% [at 19 µM] | activation [3] 0.819% [at 19 µM] | activity, negative = inhibition [4] 8% [at 19 µM] | activity change, negative = cytotoxicity [8] 2.84% [at 19 µM] | activity change, negative = cytotoxicity [10] -0.0957% [at 19 µM] | activation [6] -0.645% [at 19 µM]

O=C(CCC1CCN(Cc2ccccc2)CC1)c1ccc2c(c1)NCCCC2
active: Potency [2] 10.6 µM | Potency [5] 29.8 µM
inactive: Potency [1] | Potency [3] | Potency [4] | Potency [9] | Potency [10] | Potency [6] | outcome [7]

CCCCCC=CCC=CCCCCCCCC(=O)OCC
inactive: Potency [1] | Potency [2] | Potency [3] | Potency [4] | Potency [5] | Potency [10] | Potency [6] | outcome [7]
active: Potency [8] 29.8 µM

CC(=N\O)/C(C)=N/O
inactive: Potency [1] | Potency [2] | Potency [3] | Potency [4] | Potency [5] | Potency [8] | outcome [7]

CCCCN(CCCC)CCCOC(=O)c1ccc(N)cc1
inactive: Potency [1] | Potency [2] | Potency [3] | Potency [4] | Potency [5] | outcome [7]

CCCCC(CC)C(=O)OCCOCCOCCOCCOC(=O)C(CC)CCCC (stereo not given)
inactive: Potency [1] | Potency [2] | Potency [3] | Potency [4] | Potency [5] | Potency [10] | Potency [6] | outcome [7]

O=C(O)c1cccc(O)c1
inactive: Potency [1] | Potency [2] | Potency [3] | Potency [4] | Potency [5] | Potency [8] | Potency [6] | outcome [7]

CCOC(=O)c1ccccc1C
inactive: Potency [1] | Potency [2] | Potency [3] | Potency [4] | Potency [5] | Potency [10] | Potency [6] | outcome [7]

CCOC(=O)/C=C/C(=O)O
inactive: Potency [1] | Potency [2] | Potency [3] | Potency [4] | Potency [8] | Potency [9] | Potency [6] | outcome [7]

CCN(CC)CCNC(=O)c1ccc(NC(C)=O)cc1
inactive: Potency [1] | Potency [2] | Potency [3] | Potency [4] | Potency [8] | Potency [9] | Potency [10] | Potency [6]

Cc1cc(OI)c(C(C)C)cc1-c1cc(C(C)C)c(OI)cc1C
inactive: Potency [1] | Potency [2] | Potency [3] | Potency [4] | Potency [5] | Potency [8] | Potency [10] | outcome [7]

C=CC(=O)NCOCC(C)C
inactive: Potency [1] | Potency [2] | Potency [3] | Potency [4] | Potency [5] | Potency [8] | Potency [10] | outcome [7]

CCCCCCCCCCCC[N+](C)(C)CC(=O)[O-]
inactive: Potency [1] | Potency [2] | Potency [3] | Potency [4] | Potency [5] | Potency [6] | outcome [7]
active: Potency [8] 24.3 µM

COC(OC)(C(=O)c1ccccc1)c1ccccc1
inactive: Potency [1] | Potency [2] | Potency [3] | Potency [4] | Potency [5] | Potency [8] | Potency [10] | outcome [7]

C1COCO1
inactive: Potency [1] | Potency [2] | Potency [3] | Potency [4] | Potency [8] | Potency [10] | Potency [6]

O=S1OCCO1
inactive: Potency [1] | Potency [2] | Potency [3] | Potency [4] | Potency [5] | Potency [8] | Potency [6] | outcome [7]

CN1C(=O)CC(C)(c2ccccc2)C1=O (stereo not given)
inactive: Potency [1] | Potency [2] | Potency [3] | Potency [4] | Potency [5] | Potency [8] | Potency [6] | outcome [7]

CN1Cc2cc(C(=O)N3CCC(C4CCNCC4)CC3)ccc2N[C@@H](CC(=O)O)C1=O
inactive: Potency [1] | Potency [2] | Potency [3] | Potency [4] | Potency [8] | Potency [10] | Potency [6]

CC1CN(c2cc3c(cc2F)c(=O)c(C(=O)O)cn3-c2ccc(F)cc2F)CCN1 (stereo not given)
inactive: activity change [1] 0.373% [at 8.39 µM, hits give high values] | activity change, negative = inhibition [2] 30.3% [at 8.39 µM] | activation [3] -1.89% [at 8.39 µM] | activity, negative = inhibition [4] 1.81% [at 8.39 µM] | activity change, negative = cytotoxicity [5] 0.826% [at 8.39 µM] | activation [6] 0.293% [at 8.39 µM] | cAMP activity change [7] -5.92% [at 8.39 µM]

Cc1nccn1-c1ccc(Sc2cccc(C3(C(N)=O)CCOCC3)c2)cc1
inactive: Potency [1] | Potency [3] | Potency [10] | Potency [6]
active: Potency [2] 3.06 µM | Potency [4] 9.69 µM | Potency [5] 8.63 µM

CC[C@H](NC(=O)c1cc(F)ccc1NS(=O)(=O)c1cccc2cccnc12)c1ccccc1
inactive: Potency [1] | Potency [2] | Potency [3] | Potency [4] | Potency [5] | Potency [6]
active: Potency [8] 18.3 µM

Cc1cc(S(=O)(=O)O)ccc1N=Nc1c(O)ccc2ccccc12
inactive: Potency [1] | Potency [2] | Potency [3] | Potency [4] | Potency [8] | outcome [7]
active: Potency [5] 30.6 µM

C[Si](NC1CCCCC1)(NC1CCCCC1)NC1CCCCC1
inactive: Potency [1] | Potency [2] | Potency [3] | Potency [4] | Potency [5] | Potency [6] | outcome [7]
active: Potency [8] 27.3 µM
